About 83,000 compounds went through this panel and 20% of them were active in at least one assay; those are over-represented in the sample as a whole.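 Single-dose data. Exposure time 48 hours. Values below 10 considered active.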 Activity calls are given as the source filed them.
How the values were obtained:
Experiment in all cases: NCI-60 one-dose screen, 48 h (100 = growth as untreated, 0 = no growth, -100 = all killed)
Settings in all cases: 10 µM unless noted
DU-145 prostate = test system: DU-145 prostate
K-562 leukemia = test system: K-562 leukemia
MALME-3M melanoma = test system: MALME-3M melanoma
MDA-MB-231 breast = test system: MDA-MB-231 breast
RXF 393 renal = test system: RXF 393 renal
SF-268 CNS = test system: SF-268 CNS
SF-295 CNS = test system: SF-295 CNS
SF-539 CNS = test system: SF-539 CNS
UACC-257 melanoma = test system: UACC-257 melanoma
M14 melanoma = test system: M14 melanoma
HCT-15 colon = test system: HCT-15 colon
HT29 colon = test system: HT29 colon
SNB-75 CNS = test system: SNB-75 CNS
SNB-19 CNS = test system: SNB-19 CNS
U251 CNS = test system: U251 CNS
PC-3 prostate = test system: PC-3 prostate
SK-MEL-5 melanoma = test system: SK-MEL-5 melanoma
UACC-62 melanoma = test system: UACC-62 melanoma
LOX IMVI melanoma = test system: LOX IMVI melanoma
SK-MEL-28 melanoma = test system: SK-MEL-28 melanoma

Measured: growth

O=C1NC(=Nc2ccc(Cl)cc2)S/C1=C\c1cn(-c2ccccc2)nc1-c1ccccc1
inactive: DU-145 prostate 89% | K-562 leukemia 92.1% | MALME-3M melanoma 83.8% | MDA-MB-231 breast 88.4% | RXF 393 renal 97% | SF-268 CNS 84.5% | SF-295 CNS 94.5% | SF-539 CNS 81% | UACC-257 melanoma 91.6% | M14 melanoma 97.1% | HCT-15 colon 76% | HT29 colon 77.5% | SNB-75 CNS 65.8% | SNB-19 CNS 90.2% | U251 CNS 18.4% | PC-3 prostate 56.5% | SK-MEL-5 melanoma 94.9% | UACC-62 melanoma 87.1% | LOX IMVI melanoma 90.5% | SK-MEL-28 melanoma 97.8%

O=[N+]([O-])c1ccc(C2CC(c3ccccc3)=Nc3ccccc3S2)cc1 (stereo not given)
inactive: DU-145 prostate 107% | K-562 leukemia 32.4% | MALME-3M melanoma 107% | MDA-MB-231 breast 101% | RXF 393 renal 116% | SF-268 CNS 98% | SF-295 CNS 119% | SF-539 CNS 101% | UACC-257 melanoma 108% | M14 melanoma 104% | HCT-15 colon 97.6% | HT29 colon 97.4% | SNB-75 CNS 57.2% | SNB-19 CNS 85.8% | U251 CNS 62.5% | PC-3 prostate 88.1% | SK-MEL-5 melanoma 87.5% | UACC-62 melanoma 84.7% | LOX IMVI melanoma 64.3% | SK-MEL-28 melanoma 116%

O=C(Nc1ccc(-n2cc(-c3ccncc3)c(-c3ccc(Cl)c(O)c3)n2)cc1)N1CCOCC1
inactive: DU-145 prostate 109% | K-562 leukemia 89.9% | MALME-3M melanoma 92.1% | MDA-MB-231 breast 105% | RXF 393 renal 135% | SF-268 CNS 99.9% | SF-295 CNS 96.4% | SF-539 CNS 92.7% | UACC-257 melanoma 109% | M14 melanoma 97% | HCT-15 colon 102% | HT29 colon 98.1% | SNB-75 CNS 93.3% | SNB-19 CNS 103% | U251 CNS 96.9% | PC-3 prostate 87.4% | SK-MEL-5 melanoma 99.1% | UACC-62 melanoma 101% | LOX IMVI melanoma 98% | SK-MEL-28 melanoma 100%

Cc1ccc(Nc2nc(N)nc(CSCC(=O)NN)n2)cc1
inactive: DU-145 prostate 103% | K-562 leukemia 96.6% | MALME-3M melanoma 111% | MDA-MB-231 breast 98.9% | RXF 393 renal 103% | SF-268 CNS 97.9% | SF-295 CNS 99.3% | SF-539 CNS 95.1% | UACC-257 melanoma 108% | M14 melanoma 114% | HCT-15 colon 101% | HT29 colon 106% | SNB-75 CNS 85.2% | SNB-19 CNS 98.5% | U251 CNS 92.9% | PC-3 prostate 93% | SK-MEL-5 melanoma 101% | UACC-62 melanoma 90.8% | LOX IMVI melanoma 95.2% | SK-MEL-28 melanoma 99.9%

COc1cc(C2CC(c3ccc(Nc4ccnc5cc(Cl)ccc45)cc3)=NN2C=O)cc(OC)c1OC (stereo not given)
active: HT29 colon -37.3% | LOX IMVI melanoma 0.138%
inactive: DU-145 prostate 66.4% | K-562 leukemia 26% | MALME-3M melanoma 25.2% | MDA-MB-231 breast 85.8% | RXF 393 renal 83.6% | SF-268 CNS 90.1% | SF-295 CNS 75.2% | SF-539 CNS 73.2% | UACC-257 melanoma 60.1% | M14 melanoma 75.1% | HCT-15 colon 48.8% | SNB-75 CNS 75.7% | SNB-19 CNS 82% | U251 CNS 44.6% | PC-3 prostate 80.6% | SK-MEL-5 melanoma 37.3% | UACC-62 melanoma 46.3% | SK-MEL-28 melanoma 22.4%

O=[N+]([O-])c1ccc(N2c3ccncc3Sc3ccncc32)cc1
inactive: DU-145 prostate 117% | K-562 leukemia 83% | MALME-3M melanoma 122% | MDA-MB-231 breast 77.1% | RXF 393 renal 83.6% | SF-268 CNS 129% | SF-295 CNS 103% | SF-539 CNS 99.3% | UACC-257 melanoma 113% | M14 melanoma 106% | HCT-15 colon 96.5% | HT29 colon 121% | SNB-75 CNS 98.9% | SNB-19 CNS 107% | U251 CNS 93.4% | PC-3 prostate 88.1% | SK-MEL-5 melanoma 112% | UACC-62 melanoma 93.2% | LOX IMVI melanoma 81.7% | SK-MEL-28 melanoma 115%

COc1ccc2c(c1)C(=O)/C(=C/c1ccc(OCC(=O)Nc3nccs3)cc1)O2
active: DU-145 prostate -37.4% | K-562 leukemia -27.3% | MALME-3M melanoma -42.2% | SF-268 CNS -68.5% | SF-539 CNS -85% | HT29 colon 3.69% | SNB-75 CNS -90.7% | U251 CNS 4.62% | PC-3 prostate -62% | LOX IMVI melanoma -58.2%
inactive: MDA-MB-231 breast 46.2% | RXF 393 renal 31.8% | SF-295 CNS 57.5% | UACC-257 melanoma 84.9% | M14 melanoma 37.3% | HCT-15 colon 76.2% | SNB-19 CNS 78.6% | SK-MEL-5 melanoma 100% | UACC-62 melanoma 74.2% | SK-MEL-28 melanoma 103%

C[C@@H]1N=C(c2ccc3ccccc3n2)Nc2nc3ccccn3c2C1=O
inactive: DU-145 prostate 107% | K-562 leukemia 102% | MALME-3M melanoma 92.4% | MDA-MB-231 breast 79.4% | RXF 393 renal 119% | SF-268 CNS 101% | SF-295 CNS 90.4% | SF-539 CNS 86.7% | UACC-257 melanoma 117% | M14 melanoma 105% | HCT-15 colon 86.8% | HT29 colon 115% | SNB-75 CNS 84.7% | SNB-19 CNS 91.2% | U251 CNS 106% | PC-3 prostate 96.8% | SK-MEL-5 melanoma 94.3% | UACC-62 melanoma 90.1% | LOX IMVI melanoma 93% | SK-MEL-28 melanoma 112%

Cn1c(-c2c(N)n(Cc3ccc(C(F)(F)F)cc3)c3nc(C#N)c(C#N)nc23)nc2ccccc21
active: DU-145 prostate -4.79% | K-562 leukemia -30.7% | MALME-3M melanoma -23.9% | MDA-MB-231 breast -13.2% | RXF 393 renal 4.46% | SF-295 CNS -27.5% | SF-539 CNS 8.23% | UACC-257 melanoma 6.78% | HT29 colon 9.72% | U251 CNS 5.09% | PC-3 prostate -26.6% | SK-MEL-5 melanoma -10.4% | LOX IMVI melanoma 2.4%
inactive: SF-268 CNS 43.3% | M14 melanoma 16.2% | HCT-15 colon 12.5% | SNB-75 CNS 15.1% | SNB-19 CNS 21.3% | UACC-62 melanoma 18.6% | SK-MEL-28 melanoma 28.8%

COc1ccc(/C=N\NC(=O)c2cc(-c3ccc(Br)cc3)n(-c3ccc(S(N)(=O)=O)cc3)n2)cc1
active: SNB-75 CNS -27.8%
inactive: DU-145 prostate 58.6% | K-562 leukemia 11.4% | MALME-3M melanoma 47% | MDA-MB-231 breast 70.4% | RXF 393 renal 18.5% | SF-268 CNS 53.1% | SF-295 CNS 11% | SF-539 CNS 18.3% | UACC-257 melanoma 66.2% | M14 melanoma 30.9% | HCT-15 colon 33.3% | HT29 colon 36.7% | SNB-19 CNS 57.3% | U251 CNS 51.3% | PC-3 prostate 51.2% | SK-MEL-5 melanoma 42% | UACC-62 melanoma 32.3% | LOX IMVI melanoma 45.4% | SK-MEL-28 melanoma 47.4%

CCOC(=O)c1ccc(N2NC(=O)/C(=C/c3ccc([N+](=O)[O-])o3)C2=O)cc1
inactive: DU-145 prostate 113% | K-562 leukemia 114% | MALME-3M melanoma 105% | MDA-MB-231 breast 133% | RXF 393 renal 44% | SF-268 CNS 99.8% | SF-295 CNS 118% | SF-539 CNS 108% | UACC-257 melanoma 90.7% | M14 melanoma 116% | HCT-15 colon 96.6% | HT29 colon 114% | SNB-75 CNS 99.9% | SNB-19 CNS 115% | U251 CNS 108% | PC-3 prostate 79.2% | SK-MEL-5 melanoma 108% | UACC-62 melanoma 112% | LOX IMVI melanoma 91.6% | SK-MEL-28 melanoma 108%

CCCCc1ccc(Nc2ccc(Nc3ccc(CCCC)cc3S(=O)(=O)O)c3c2C(=O)c2ccccc2C3=O)c(S(=O)(=O)O)c1
inactive: DU-145 prostate 107% | K-562 leukemia 114% | MALME-3M melanoma 110% | MDA-MB-231 breast 83.1% | RXF 393 renal 95% | SF-268 CNS 99.7% | SF-295 CNS 101% | SF-539 CNS 96.5% | UACC-257 melanoma 88.3% | M14 melanoma 101% | HCT-15 colon 104% | HT29 colon 113% | SNB-75 CNS 89.9% | SNB-19 CNS 104% | U251 CNS 103% | PC-3 prostate 39.1% | SK-MEL-5 melanoma 91.9% | UACC-62 melanoma 84.5% | LOX IMVI melanoma 86.4% | SK-MEL-28 melanoma 108%

Cc1ccc2[nH]c(=O)c3c(c2c1)OC(N)=C(C#N)C31c2cc(Br)ccc2-c2ccc(Br)cc21
inactive: DU-145 prostate 29.1% | K-562 leukemia 60.7% | MALME-3M melanoma 54.9% | MDA-MB-231 breast 39.1% | RXF 393 renal 65.8% | SF-268 CNS 78% | SF-295 CNS 70.1% | SF-539 CNS 85.5% | UACC-257 melanoma 76.8% | M14 melanoma 55.1% | HCT-15 colon 45.4% | HT29 colon 39.7% | SNB-75 CNS 70% | SNB-19 CNS 62.5% | U251 CNS 72.6% | PC-3 prostate 48.3% | SK-MEL-5 melanoma 56% | UACC-62 melanoma 49.5% | LOX IMVI melanoma 63% | SK-MEL-28 melanoma 66.8%

COc1ccc2oc3c(C)c4c(c(C)c3c2c1)C(=O)N(Cc1ccccc1)C4=O
inactive: DU-145 prostate 97.1% | K-562 leukemia 92.3% | MALME-3M melanoma 92.5% | MDA-MB-231 breast 90.3% | RXF 393 renal 99% | SF-268 CNS 87.8% | SF-295 CNS 101% | SF-539 CNS 89.7% | UACC-257 melanoma 105% | M14 melanoma 92.9% | HCT-15 colon 101% | HT29 colon 96.1% | SNB-75 CNS 85.9% | SNB-19 CNS 95.1% | U251 CNS 83.5% | PC-3 prostate 85.5% | SK-MEL-5 melanoma 99.6% | UACC-62 melanoma 92.5% | LOX IMVI melanoma 94% | SK-MEL-28 melanoma 103%

O=C(NCCCNc1cc(-c2cn(-c3ccccc3)nc2-c2cccc(O)c2)ccn1)c1ccc(F)cc1
inactive: DU-145 prostate 48.4% | RXF 393 renal 15.9% | SF-268 CNS 31.3% | SF-539 CNS 13.9% | SNB-75 CNS 10.9% | SNB-19 CNS 54.2% | U251 CNS 15.6% | PC-3 prostate 12.6% | LOX IMVI melanoma 21.5%
active: K-562 leukemia 0.281% | MALME-3M melanoma -12.1% | MDA-MB-231 breast -13.6% | SF-295 CNS -4.5% | UACC-257 melanoma -51.7% | M14 melanoma -41.8% | HCT-15 colon -4.32% | HT29 colon 0.339% | SK-MEL-5 melanoma -24.8% | UACC-62 melanoma -1.62% | SK-MEL-28 melanoma -34.8%
